Sampled rows, rich in hits. Any-hit rate of the full collection: about 12%.
G9a inh: blocks human histone lysine methyltransferase G9a; G9a H3K9 monomethylation, AlphaScreen, 2 h; Potency, µM (doses to about 102 µM), for inactives: at the highest dose activity, negative = inhibition, most hits filed as inhibitors; Q96KQ7; hit rate 8.8% among 350,000; also: % is scaled to controls: 0 for no effect and ±100 for the full control effect; nearly all actives have a fitted effect of over 75% in size
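G9a (20 nM) preincubated 15 min RT with compounds, then 500 nM biotinylated H3K9 peptide and 20 uM SAM added; 2 h RT reaction. Monomethyl-H3K9 product detected by AlphaScreen with anti-H3K9me1 antibody, streptavidin donor and anti-rabbit IgG acceptor beads.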
BAZ2B inh: blocks human BAZ2B | Q9UIF8 | AlphaScreen BAZ2B-H3K14Ac peptide displacement | Potency, µM (top dose mostly 114 µM), for the others: at the highest dose activity change, negative = inhibition, actives largely listed as inhibitors | hit rate 4.4% among 360,000 | AID 504333; also: % is scaled to controls: 0 for no effect and ±100 for the full control effect; nearly all actives have a fitted effect of over 60% in size
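Compounds, titrated to a top concentration of 110 uM, were incubated 30 min at room temperature with preformed BAZ2B/acetyl-K14 H3 peptide complex (50 nM each). Proximity signal was measured by AlphaScreen after 20 min with beads.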
L3MBTL1 inh: L3MBTL1 (human) inhibition; Q9Y468; AlphaScreen L3MBTL1–H3K9me1 peptide binding; Potency, µM (series often up to 57.1 µM), for inactives: at the highest dose activity, negative = inhibition, hits mostly inhibitors; hit rate 0.66% among 230,000; also: % is scaled to controls: 0 for no effect and ±100 for the full control effect; nearly all actives have a fitted effect of over 60% in size
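AlphaScreen assay: L3MBTL1 (50 nM final) was preincubated 30 min at room temperature with biotinylated H3(1-15)K9me1 peptide (75 nM final), then 30 min with library compounds; streptavidin donor and nickel chelate acceptor beads (10 ug/mL final) added, 30 min dark.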
HP1b chromo inh: HP1-beta chromodomain-methylated histone interaction inhibition | AlphaScreen HP1-beta / biotin-H3K9me3 peptide binding | hit rate 0.56% among 390,000 | Potency, µM (top dose mostly 114 µM), without a hit: top-dose activity change, negative = inhibition, most hits filed as inhibitors | P83916; also: nearly all actives have a fitted effect of over 70% in size
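HP1-beta protein (50 nM final) preincubated 30 min at room temperature with biotinylated H3(1-18)K9me3 peptide (50 nM) in PBS pH 7.4, 0.01% Tween-20, then compound added for 30 min. AlphaScreen streptavidin donor/nickel chelate acceptor beads (10 ug/mL final), 30 min dark, luminescence read.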
JMJD2A Tudor: inhibitors of human JMJD2A Tudor domain; O75164; AlphaScreen JMJD2A-Tudor / H3K4me3 peptide binding; Potency, µM (highest dose often 114 µM), without a hit: top-dose activity change, negative = inhibition, hits mostly inhibitors; hit rate 4.4% among 390,000; AID 504339; also: % is scaled to controls: 0 for no effect and ±100 for the full control effect; nearly all actives have a fitted effect of over 50% in size
Sfp inh: blocks B. subtilis Sfp PPTase activity. Biochemical Sfp PPTase activity, qHTS. Potency, µM, for inactives: largest response in the series, negative = inhibition, actives largely listed as inhibitors. AID 1490. hit rate 3.5% among 310,000. Q9F4F7;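 also: the enzyme is Sfp with the accession as filed and its product quenches rhodamine fluorescence; 0% = enzyme reaction without inhibitor and -100% = no enzyme wells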
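Step 1, compound plus 15 nM Sfp-PPTase, 15 min, room temperature. Step 2, add rhodamine-CoA (5 uM) and BHQ-2-YbbR (12.5 uM). Step 3, read 525/598 nm fluorescence at 0 and 30 min.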
Active calls of the source: *; ? = inconclusive; · = not tested or not shown; [ ] = remark or other dose. Calls follow the shape of the dose curve; as a rule, active = well fitted curve in the direction sought with a large enough effect; inconclusive = small, poorly fitted or top-dose-only effect, or another doubt; inactive = no such curve, though single readings can be large; an effect the other way counts as inactive or inconclusive. Potency is read from the fitted curve at half-maximal effect.

SMILES	G9a inh	BAZ2B inh	L3MBTL1 inh	HP1b chromo inh	JMJD2A Tudor	Sfp inh
Cc1ccc(-c2nc3ncccn3c2Nc2ccccc2C)o1	?	-26.3%	·	22.1%	-14.4%	39.8µM*
O=C1N=c2ccc(Br)cc2=C1c1sc(=O)[nH]c1O	44.7µM*	?	·	·	·	-28.9%
COc1ccc(OCc2n[nH]c(=S)o2)cc1	?	-27.9%	·	2.8%	?	-21.0%
Cc1cccc(C(C)C)c1NC(=O)C(C)OC(=O)Cc1n[nH]c(=O)c2ccccc12 (stereo not given)	?	6.9%	-4.7%	27.5%	-9.7%	·
CS(=O)(=O)C1=NSC2=NC(=O)/C(=C\c3ccc(OS(=O)(=O)c4ccccc4)cc3)C(=N)N21	·	50.1µM*	·	-9.7%	?	-5.8%
CC(=O)C1=C(C)NC(SCC(=O)c2ccc(Cl)cc2)=C(C#N)C1c1ccco1 (stereo not given)	?	-5.0%	1.3%	30.5%	-24.5%	50.1µM*
FC(F)(F)c1ccccc1-c1nccc(-n2ccnc2)n1	-10.1%[0.501 µM]	·	·	·	·	?
Cc1ccc(C(C)C)c(OCCCCN2CCNCC2)c1	3.98µM*	28.2µM*	-7.5%	?	7.08µM*	56.2µM*
CCOC(=O)c1oc2c(O)c(O)ccc2c(=O)c1-c1nncn1-c1ccccc1	3.16µM*	?	?	32.5%	?	?
Cc1cnc(NC(=O)c2sc3ccccc3c2Cl)s1	15.6%	-0.7%	-2.8%	26.5%	-3.3%	8.6%
Cc1ccc(S(=O)(=O)N2CCOCC2)cc1C(=O)Nc1nc(-c2ccccn2)cs1	·	·	?	?	39.8µM*	·
O=C(N/N=C/c1cccnc1)c1ccc(NC(=O)c2ccc(Cl)cc2)cc1	44.7µM*	0.8%	·	20.6%	-3.5%	3.3%
COc1ccc(N(CC(=O)NCCSCc2cccc(Cl)c2)S(C)(=O)=O)cc1Cl	12.5%[0.501 µM]	-3.6%	-1.1%[2.29 µM]	-0.6%	-28.0%	5.4%
O=S(=O)(NCc1cccnc1)c1ccccc1	3.6%[59 µM]	2.4%	·	17.3%	-9.2%	13.2%
O=C(CCC1N=C2c3ccccc3N=C(SCc3ccc(F)cc3)N2C1=O)N1CCN(c2ccccc2)CC1 (stereo not given)	?	-26.5%	·	14.6%	-31.8%	·
O=[N+]([O-])c1cc(C(F)(F)F)cc([N+](=O)[O-])c1NCCNC(=S)Nc1ccc(Cl)c(Cl)c1	·	25.1µM*	-22.3%	-31.2%	31.6µM*	-5.1%
O=c1[nH]c2cc3c(cc2cc1CN(Cc1ccccc1)Cc1nnnn1Cc1ccco1)OCCO3	25.1µM*	·	?	-20.5%	?	11.2µM*
CCN(CC)CCN(C(=O)c1ccc2c(c1)CCCC2)c1nc2ccc(C)cc2s1	?	-38.9%	·	-10.0%	?	?
CCN(CC)CCC=C(c1cccs1)c1cccs1	·	·	·	?	0.891µM*	·
COc1ccccc1CCC(=O)NNC(=O)c1cccs1	·	·	10.6%	44.5%	-5.5%	·
O=c1c2c3c(sc2nc2n1CCC2)CCC3	5.2%[59 µM]	-0.6%	8.2%	40.7%	-14.1%	5.5%
Cc1cc(C(=O)CCC(=O)N2CCN(c3ccccc3O)CC2)c(C)s1	-12.1%[12.7 µM]	-4.2%	-0.8%	19.0%	-24.2%	·
CCN(CC)/C(Sc1ccccc1)=C(/C(Cl)=C(Cl)Cl)[N+](=O)[O-]	?	-32.4%	·	17.1%	-21.0%	5.8%
COc1cc(/C=N/Nc2nc(=O)[nH]nc2C)ccc1O	-127.3%[12.7 µM]	?	4.6%	42.9%	-0.7%[11.4 µM]	56.2µM*
CCN(CC)S(=O)(=O)c1ccc(NN)nc1	-2.3%	·	-23.6%	-4.4%	20µM*	12.6µM*
SMILES	G9a inh	BAZ2B inh	L3MBTL1 inh	HP1b chromo inh	JMJD2A Tudor	Sfp inh
O=C(Nc1cccc2nsnc12)c1ccc(-c2cccc(Cl)c2)o1	25.1µM*	5.6%[57.1 µM]	-11.7%	28.3%	-12.8%	25.1µM*
COc1ccc(/C=N/NC(=O)c2c(Br)cnn2C)c2ccccc12	-1.5%	-37.6%	·	33.3%	-9.6%	-9.7%
CCn1c(=O)n(CC)c2cc(N3CCCC3)c(NC(=O)c3ccc(C)cc3)cc21	56.2µM*	?	·	-9.4%[57 µM]	?	1.2%
O=S(OCCN1CCCC1)C(c1ccccc1)c1ccccc1 (stereo not given)	·	·	·	2.7%	-16.7%	·
O=C(NNC(=S)NC(=O)c1cccnc1)c1ccc(F)cc1	·	14.4%	15.2%	-1.0%	-14.1%	-17.5%
CCNC(=S)N1CCN(CC)CC1	25.1µM*	56.2µM*	14.5%	?	3.16µM*	-17.0%
N#Cc1cc(Sc2ccccn2)c([N+](=O)[O-])cc1C#N	8.9%	-3.3%	·	24.4%	-4.1%	56.2µM*
N=c1c2c(-c3ccccc3)c(-c3ccccc3)n(Cc3ccccc3)c2ncn1CCCn1ccnc1	?	50.1µM*	-12.9%	-10.1%	?	?
O=c1c(S(=O)(=O)c2cccc(Cl)c2)cn(Cc2ccccc2)c2cc(N3CCCCC3)c(F)cc12	-1.5%[59 µM]	-1.2%	·	25.2%	-24.1%	·
COCCn1c(=O)c(-c2cccs2)nc2cnc(Nc3ccccc3)nc21	7.3%[12.7 µM]	·	·	·	·	28.5%
Cc1cc(C(=O)CSc2nc3ccccc3c(=O)n2C)c(C)n1CC1CCCO1 (stereo not given)	?	?	-3.1%	·	·	16.0%
S=C(Nc1ccc(Nc2ccccc2)cc1)NC1CCCCCC1	15.8µM*	12.6µM*	-19.7%	?	20µM*	?
Cc1ccc(-c2c(C#N)c(N)nc3c2CCCC3)o1	7.94µM*	?	?	40.1%	-9.9%	1.0%
Cc1ccc(-n2c(C)cc(C(=O)CSc3nnnn3C)c2C)cc1	14.1µM*	50.1µM*	-19.6%	-17.7%	?	?
CNc1oc(-c2ccccc2)nc1S(=O)(=O)c1ccc(C)cc1	?	-20.4%	·	32.5%	-17.2%	1.5%
CCCCC#CC1C=CC(Oc2ccc(OC)cc2)C(CO)O1 (stereo not given)	·	·	·	·	·	7.2%
O=C(Cc1ccccc1)NC1CCSc2ccccc21 (stereo not given)	23.7%	-15.9%	·	24.4%	-26.0%	15.1%
